Measurements taken from PubChem BioAssay (NCATS).
Inconclusive results are not listed. Calls of active or inactive are those of the source. Unless noted, calls come from the whole dose curve; as a rule, active = well fitted curve in the direction sought with a large enough effect; inconclusive = small, poorly fitted or top-dose-only effect, or another doubt; inactive = no such curve, though single readings can be large; an effect the other way counts as inactive or inconclusive.

Assays:
[1] = qHTS assay for small molecule antagonists of peroxisome proliferator-activated receptor delta signaling (AID 588535); details: HEK293T PPARd-UAS-bla, beta-lactamase FRET ratio, 18 h; 460 nm channel;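 note: cells co-treated with a PPAR-delta agonist as stimulator during compound exposure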
Summary of the method: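 Compounds tested in titration on PPAR-delta-UAS-bla HEK293T cells grown in charcoal/dextran-stripped serum (2%); beta-lactamase activity read via CCF4 emission at 460 and 530 nm.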

[2] = biological target: Peroxisome proliferator-activated receptor gamma (Homo sapiens) (UniProt P37231); assay: qHTS assay for small molecule agonists of peroxisome proliferator-activated receptor gamma signaling (AID 588536; active = well fitted curve in the direction sought with a large enough effect in the signal ratio, with a control signal flat, not every such curve was filed as active; the % refers to the signal ratio;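 note: 0% = DMSO basal wells and 100% = rosiglitazone at 2 µM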)
Summary of the method: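 Beta-lactamase reporter read-out: CCF4 fluorescence (ex 405, em 460/530 nm) after 2 h at RT. HEK293 GeneBLAzer cells were treated for 16 h at 37 C. Hill fits gave EC50 and efficacy versus 2 uM rosiglitazone (100%) and DMSO (0%).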

[3] = biological target: Peroxisome proliferator-activated receptor gamma (Homo sapiens) (UniProt P37231); assay: qHTS assay for small molecule antagonists of peroxisome proliferator-activated receptor gamma signaling (AID 588537; active = well fitted inhibition curve with a large enough effect in the signal ratio, with a control signal flat, not every such curve was filed as active; the % refers to the signal ratio;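 note: reporter cells co-stimulated with 50 nM rosiglitazone agonist during compound treatment; % of control where 0% means no effect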)
Summary of the method: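 HEK293 cells, PPAR-gamma-UAS-bla, 3000/well. Pre-incubation 6-6.5 h, 37 C. Compound titration with rosiglitazone 50 nM final, 16 h. CCF4 dye, 2 h RT, dual-emission fluorescence.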

[4] = biological target: Vitamin D3 receptor (Homo sapiens) (UniProt P11473); assay: qHTS assay for small molecule agonists of vitamin D receptor signaling (AID 588543; calls by dose curve;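 note: 0% = DMSO basal and 100% = reference agonist control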)
Summary of the method: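 VDR-UAS-bla HEK293T cells, 2000/well, 2% charcoal-stripped FBS; compound titration 16 h at 37 C; CCF4 beta-lactamase ratio read. Normalized to 50 nM 1-alpha,25-dihydroxyvitamin D3 (100%) and DMSO; Hill fit gives EC50, efficacy.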

[5] = qHTS assay for small molecule agonists of retinoid X receptor alpha signaling (AID 588544; calls by dose curve;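 for activation: 0% = DMSO basal wells and 100% = reference agonist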); details: HEK293T RXRa-UAS-bla, beta-lactamase reporter, 18 h; 530 nm emission
[6] = biological target: Retinoic acid receptor RXR-alpha (Homo sapiens) (UniProt P19793); assay: as above
[7] = biological target: Thyroid hormone receptor beta (Homo sapiens) (UniProt P10828); assay: qHTS assay for small molecule agonists of thyroid hormone receptor beta signaling (AID 588545; calls by dose curve)
Summary of the method: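 Agonist activity was read as beta-lactamase CCF4 fluorescence (405 ex, 460/530 em), scaled between DMSO (0%) and 10 nM T3 (100%), then Hill-fitted for EC50 and efficacy. HEK 293 TR-UAS-bla cells in 2% charcoal/dextran FBS medium were exposed 18 h at 37 C.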

[8] = qHTS assay for small molecule antagonists of retinoid X receptor alpha signaling (AID 588546; active = well fitted inhibition curve with a large enough effect in the signal ratio, with a control signal flat, not every such curve was filed as active; the % refers to the signal ratio; note: potency is the fitted concentration of half-maximal effect;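 for max response: cells stimulated with 9-cis-retinoic acid as agonist; % is set by controls: 0 for no effect and ±100 for the full control effect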); details: HEK293T RXRa-UAS-bla, beta-lactamase ratio, antagonist mode; measured here: W530 green channel, cytotoxicity proxy
Summary of the method: (§1)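 Beta-lactamase reporter inhibition, read as CCF4 fluorescence ratio (ex 405, em 460/530 nm) after 2 h at RT. HEK293T UAS-bla cells, 2500/well, were stimulated with 9-cis-RA at 500 or 100 nM final alongside test compound for 18 h at 37 C.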

[9] = biological target: Thyroid hormone receptor beta (Homo sapiens) (UniProt P10828); assay: qHTS assay for small molecule antagonists of thyroid hormone receptor beta signaling (AID 588547; active = well fitted inhibition curve with a large enough effect in the signal ratio, with a control signal flat, not every such curve was filed as active; the % refers to the signal ratio;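 note: cells stimulated with 0.4 nM T3 agonist during compound exposure; series mostly up to about 77 µM; % is set by controls: 0 for no effect and ±100 for the full control effect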); details: TR-UAS-bla HEK293, beta-lactamase ratio, antagonist mode, 18 h
Summary of the method: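 TR-UAS-bla GripTite HEK293 cells in 2% charcoal/dextran FBS medium were preincubated 4 h at 37 C, given compound (0.59 nM to 92 uM) plus 0.4 nM T3 (final) for 18 h, then CCF4 for 2 h at RT; Hill fit gave IC50.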

[10] = qHTS assay for small molecule activators of the p53 signaling pathway (AID 651743; active = well fitted activation curve with a large enough effect in the signal ratio, not every such curve was filed as active; the % refers to the signal ratio; note: series mostly up to about 92 µM; % of control where 0% means no effect); details: HCT-116 p53RE-bla, beta-lactamase FRET ratio, 16 h; activation: stronger effect = higher value
Summary of the method: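 Here HCT-116 cells with an integrated p53-responsive beta-lactamase gene were incubated with compounds (16 hours, 37 C) after a 5-hour plating period; beta-lactamase activity was detected as fluorescence intensity via B/G FRET substrate.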

[11] = qHTS assay for environmental chemicals that activate the Aryl hydrocarbon Receptor (AhR) signaling pathway (AID 651777); details: 1A2-DRE human hepatoma cells, luciferase, 24 h; activation: stronger effect = higher value; note: % of control where 0% means no effect; nearly all actives have a fitted effect of over 15% in size
Summary of the method: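 Induction of CYP1A2 transcription through AhR is detected by luciferase in 1A2-DRE hepatoma cells. Compounds or DMSO act for 24 hr at 37 C before a 30 min One-Glo step at room temperature.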

[12] = biological target: Peroxisome proliferator-activated receptor alpha (Homo sapiens) (UniProt Q07869); assay: qHTS assay for small molecule agonists of the peroxisome proliferator-activated receptor alpha (PPARalpha) signaling pathway (AID 651778); details: PathHunter PPARalpha complementation, chemiluminescence, 6 h; max response: stronger effect = higher value; note: % of control where 0% means no effect
Summary of the method: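 Cells plated at 2,000/well and held overnight at 37 C, 5% CO2, then compound added by pin tool for 6 hr; after PathHunter detection reagent and 60 min at room temperature, chemiluminescence from enzyme complementation was read.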

[13] = qHTS assay for small molecule agonists of the antioxidant response element (ARE) signaling pathway measured by Nrf2-dependant transcriptional activity (AID 720636; active = well fitted curve in the direction sought with a large enough effect in the repeat runs; an effect the other way counts as inactive or inconclusive; note: potency is the fitted concentration of half-maximal effect;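 for activation: HepG2 cells with an ARE-driven luciferase reporter; % of control where 0% means no effect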)
Summary of the method: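 We exposed ARE-luc HepG2 cells, seeded in assay medium with 1% dialyzed FBS and allowed 6 hr to adhere, to test compounds overnight (16 hr, 37 C) before measuring luciferase with ONE-Glo.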

[14] = qHTS assay for small molecule agonists of the antioxidant response element (ARE) signaling pathway measured by Nrf2-dependant transcriptional activity - cell viability counter screen (AID 720653; active = well fitted curve in the direction sought with a large enough effect in the repeat runs; an effect the other way counts as inactive or inconclusive; note: % is set by controls: 0 for no effect and ±100 for the full control effect); details: ARE-bla HepG2 viability, CellTiter-Glo ATP luminescence, 16 h; max response: stronger effect = lower value
Summary of the method: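 ARE-bla HepG2 cells (2,000/well) rested 5 hrs at 37C/5% CO2, then exposed to compounds in DMSO for 16 hrs. Viability was read in the same wells as intracellular ATP by luminescence, 30 min at room temperature after reagent addition.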

[15] = qHTS assay for cell viability of HEK293 cells (AID 743288); details: ATP luminescence (CellTiter-Glo), 18 h; max response: stronger effect = lower value; note: % is set by controls: 0 for no effect and ±100 for the full control effect; nearly all actives have a fitted effect of over 50% in size
Summary of the method: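 Steps: plate 2,000 parental HEK293 cells per well; incubate ≥5 h, 37 C; add compounds in DMSO; incubate 18 h, 37 C; add CellTiter-Glo; wait 30 min at room temperature; read luminescence.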

[16] = qHTS assay for cell viability of the p53RE-bla HCT-116 cell line (AID 743292); note: % is set by controls: 0 for no effect and ±100 for the full control effect; nearly all actives have a fitted effect of over 55% in size
Summary of the method: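 In this qHTS counter-screen, metabolically competent p53RE-bla HCT-116 cells were counted via their ATP content. Compounds were applied for 16 h at 37 C and luciferase-coupled luminescence was measured.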

[17] = biological target: Nuclear receptor subfamily 1 group I member 2 (Rattus norvegicus) (UniProt Q9R1A7); assay: qHTS assay for small molecule activators of the rat pregnane X receptor (rPXR) signaling pathway (AID 651751; call rule not given here; note: 0% is about no effect); details: rPXR reporter cells, luciferase (One-Glo), 24 h
[18] = qHTS assay for small molecule activators of the human pregnane X receptor (PXR) signaling pathway (AID 720659; call rule not given here; note: 0% is about no effect)
[19] = biological target: Retinoic acid receptor RXR-alpha (Homo sapiens) (UniProt P19793); assay: qHTS assay for small molecule antagonists of retinoid X receptor alpha signaling (AID 588546); details: HEK293T RXRa-UAS-bla, beta-lactamase ratio, antagonist mode; note: potency is the fitted concentration of half-maximal effect;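 for max response: cells stimulated with 9-cis-retinoic acid as agonist; % is set by controls: 0 for no effect and ±100 for the full control effect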
Summary of the method: as §1

[20] = biological target: Estrogen receptor (Homo sapiens) (UniProt P03372); assay: qHTS assay for small molecule agonists of estrogen receptor alpha signaling (AID 588514; calls by dose curve; note: nearly all actives have a fitted effect of over 70% in size; note: potency is the fitted concentration of half-maximal effect;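 for activation: 0% = vehicle only and 100% = reference agonist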)
Summary of the method: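 Read-out: CCF4 fluorescence from a beta-lactamase reporter in ER-alpha-UAS-bla HEK 293 cells after 18 hrs of compound exposure at 37 C. Normalized to 20 nM 17-beta-estradiol (100%) and DMSO (0%).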

Sequence of Thyroid hormone receptor beta (Homo sapiens) (P10828 whole entry, looked up): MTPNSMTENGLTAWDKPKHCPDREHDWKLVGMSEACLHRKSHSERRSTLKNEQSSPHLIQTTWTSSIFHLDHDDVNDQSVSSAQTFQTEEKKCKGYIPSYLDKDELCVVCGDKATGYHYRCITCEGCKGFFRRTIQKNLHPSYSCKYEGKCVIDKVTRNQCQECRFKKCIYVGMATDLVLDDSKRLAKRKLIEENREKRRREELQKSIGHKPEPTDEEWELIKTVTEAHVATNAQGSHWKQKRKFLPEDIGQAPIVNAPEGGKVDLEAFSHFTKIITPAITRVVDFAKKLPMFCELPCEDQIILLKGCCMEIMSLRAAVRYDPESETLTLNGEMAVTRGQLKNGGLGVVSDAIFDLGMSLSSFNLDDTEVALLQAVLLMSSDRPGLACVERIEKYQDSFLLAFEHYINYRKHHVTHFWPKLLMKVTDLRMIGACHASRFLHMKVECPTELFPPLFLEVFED
Sequence of Peroxisome proliferator-activated receptor alpha (Homo sapiens) (Q07869 whole entry, looked up): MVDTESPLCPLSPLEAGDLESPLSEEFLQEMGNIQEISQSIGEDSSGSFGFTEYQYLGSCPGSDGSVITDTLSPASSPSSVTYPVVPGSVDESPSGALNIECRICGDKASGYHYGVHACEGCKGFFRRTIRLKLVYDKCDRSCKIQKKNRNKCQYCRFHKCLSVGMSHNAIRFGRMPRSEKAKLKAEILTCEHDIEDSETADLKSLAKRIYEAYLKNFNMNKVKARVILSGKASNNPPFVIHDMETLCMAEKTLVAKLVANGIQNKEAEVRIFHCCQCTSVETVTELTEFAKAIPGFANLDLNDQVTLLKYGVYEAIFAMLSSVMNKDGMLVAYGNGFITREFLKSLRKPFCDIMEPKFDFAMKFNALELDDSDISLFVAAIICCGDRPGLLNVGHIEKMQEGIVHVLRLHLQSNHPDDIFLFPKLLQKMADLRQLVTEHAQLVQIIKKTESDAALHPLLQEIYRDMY
Sequence of Nuclear receptor subfamily 1 group I member 2 (Rattus norvegicus) (Q9R1A7 whole entry, looked up): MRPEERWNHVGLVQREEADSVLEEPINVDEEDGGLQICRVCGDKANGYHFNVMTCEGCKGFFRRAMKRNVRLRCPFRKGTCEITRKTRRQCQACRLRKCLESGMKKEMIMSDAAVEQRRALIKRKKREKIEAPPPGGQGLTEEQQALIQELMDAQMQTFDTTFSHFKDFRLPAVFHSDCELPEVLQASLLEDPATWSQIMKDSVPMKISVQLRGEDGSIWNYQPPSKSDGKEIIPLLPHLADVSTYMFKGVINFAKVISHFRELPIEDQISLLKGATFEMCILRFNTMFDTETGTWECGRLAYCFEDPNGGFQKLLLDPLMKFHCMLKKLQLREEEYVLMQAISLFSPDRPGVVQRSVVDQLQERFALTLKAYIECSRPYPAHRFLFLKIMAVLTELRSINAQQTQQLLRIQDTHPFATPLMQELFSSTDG
Sequence of Retinoic acid receptor RXR-alpha (Homo sapiens) (P19793 whole entry, looked up): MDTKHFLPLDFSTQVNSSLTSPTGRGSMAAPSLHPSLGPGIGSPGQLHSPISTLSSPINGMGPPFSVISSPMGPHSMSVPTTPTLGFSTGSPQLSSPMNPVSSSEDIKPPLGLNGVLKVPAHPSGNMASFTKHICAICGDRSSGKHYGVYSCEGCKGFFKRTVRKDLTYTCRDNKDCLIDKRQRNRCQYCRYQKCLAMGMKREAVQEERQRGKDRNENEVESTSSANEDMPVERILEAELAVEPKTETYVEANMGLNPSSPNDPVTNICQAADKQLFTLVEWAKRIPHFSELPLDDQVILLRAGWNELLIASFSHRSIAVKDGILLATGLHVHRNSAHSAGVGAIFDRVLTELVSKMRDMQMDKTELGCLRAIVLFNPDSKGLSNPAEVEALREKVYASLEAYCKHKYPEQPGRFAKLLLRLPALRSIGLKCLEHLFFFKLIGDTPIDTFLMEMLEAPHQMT
Sequence of Peroxisome proliferator-activated receptor gamma (Homo sapiens) (P37231 whole entry, looked up): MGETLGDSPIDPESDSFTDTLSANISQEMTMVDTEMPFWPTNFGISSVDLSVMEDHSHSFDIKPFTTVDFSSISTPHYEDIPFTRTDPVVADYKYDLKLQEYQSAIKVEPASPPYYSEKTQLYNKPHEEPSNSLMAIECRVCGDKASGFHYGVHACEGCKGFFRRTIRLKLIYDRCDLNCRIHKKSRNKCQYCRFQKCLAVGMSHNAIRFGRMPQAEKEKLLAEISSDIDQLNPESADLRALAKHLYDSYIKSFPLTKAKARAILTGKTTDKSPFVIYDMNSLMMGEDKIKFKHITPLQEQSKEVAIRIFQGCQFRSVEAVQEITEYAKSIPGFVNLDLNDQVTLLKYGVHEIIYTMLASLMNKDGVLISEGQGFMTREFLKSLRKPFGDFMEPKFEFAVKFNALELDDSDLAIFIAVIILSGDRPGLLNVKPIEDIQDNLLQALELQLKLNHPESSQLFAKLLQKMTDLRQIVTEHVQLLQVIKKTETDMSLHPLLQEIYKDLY
Sequence of Vitamin D3 receptor (Homo sapiens) (P11473 whole entry, looked up): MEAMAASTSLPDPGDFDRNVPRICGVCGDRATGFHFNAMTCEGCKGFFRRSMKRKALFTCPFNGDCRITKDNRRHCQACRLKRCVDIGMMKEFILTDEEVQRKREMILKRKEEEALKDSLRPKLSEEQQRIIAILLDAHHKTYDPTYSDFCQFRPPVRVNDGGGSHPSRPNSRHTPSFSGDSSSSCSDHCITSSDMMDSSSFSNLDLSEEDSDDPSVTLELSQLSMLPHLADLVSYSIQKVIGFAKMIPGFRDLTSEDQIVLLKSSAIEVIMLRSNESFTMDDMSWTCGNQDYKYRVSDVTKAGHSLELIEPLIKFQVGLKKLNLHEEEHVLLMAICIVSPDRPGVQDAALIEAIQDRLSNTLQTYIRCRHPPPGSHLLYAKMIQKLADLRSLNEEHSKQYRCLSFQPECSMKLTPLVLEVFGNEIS
Sequence of Estrogen receptor (Homo sapiens) (P03372 whole entry, looked up): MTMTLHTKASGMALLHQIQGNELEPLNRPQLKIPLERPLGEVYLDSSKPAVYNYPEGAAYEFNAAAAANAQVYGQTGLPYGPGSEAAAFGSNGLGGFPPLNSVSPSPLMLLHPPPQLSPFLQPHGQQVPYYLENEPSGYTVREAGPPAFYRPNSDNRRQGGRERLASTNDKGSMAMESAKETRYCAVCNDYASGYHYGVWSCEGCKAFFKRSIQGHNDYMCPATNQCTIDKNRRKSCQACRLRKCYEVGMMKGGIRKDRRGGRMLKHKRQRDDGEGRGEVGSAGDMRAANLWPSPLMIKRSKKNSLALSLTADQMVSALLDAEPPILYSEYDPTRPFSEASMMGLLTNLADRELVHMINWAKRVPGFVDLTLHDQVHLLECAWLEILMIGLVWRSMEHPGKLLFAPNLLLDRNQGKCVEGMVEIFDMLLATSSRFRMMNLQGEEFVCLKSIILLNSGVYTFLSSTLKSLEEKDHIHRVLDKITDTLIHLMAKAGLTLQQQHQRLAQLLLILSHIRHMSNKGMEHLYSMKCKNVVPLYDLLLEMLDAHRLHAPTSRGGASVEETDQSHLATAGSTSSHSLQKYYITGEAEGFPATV

CCCCCc1ccc(N)cc1
-0.233%: max response [5]
19.2%: max response [1]
inactive: outcome [2] | Potency [3] | outcome [4] | Potency [6] | Potency [7] | activity change % (negative = inhibition) [9] 0.338% | activation [10] 9.16% | activation [11] 1.05% | max response [12] -1.26% | Potency [13] | max response [14] 5.18% | max response [15] -6.55% | Potency [16] | max response [17] 1.5% | outcome [18]
-8.57%: max response [8]

CC1(C)C(=O)NC(=O)N1CO
inactive: outcome [2] | Potency [3] | outcome [4] | Potency [6] | Potency [7] | max response [19] -4.89% | activation [10] -0.511% | activation [11] 1.93% | Potency [13] | max response [14] -2.23% | max response [15] -2.85% | Potency [16] | max response [17] 1.33% | outcome [18]
-6.79%: max response [8]
-10.3%: max response [5]
11.7%: max response [1]

C[Si](C)(C)N[Si](C)(C)C
-10.7%: max response [8]
inactive: outcome [2] | Potency [3] | outcome [4] | Potency [6] | Potency [7] | max response [19] 1.24% | activity change % (negative = inhibition) [9] -1.93% | activation [10] 1.4% | activation [11] 1.22% | max response [12] -0.0059% | Potency [13] | max response [14] 1.14% | max response [15] -5.89% | Potency [16]
-0.733%: max response [5]

O=C(O)C(Oc1ccc(Cl)cc1)Oc1ccc(Cl)cc1
-2.46%: max response [1]
-7.28%: max response [8]
inactive: Potency [20] | outcome [4] | Potency [6] | Potency [7] | max response [19] -10.5% | activity change % (negative = inhibition) [9] -5.07% | activation [10] 2.64% | activation [11] -1.04% | max response [12] 4.93% | Potency [13] | max response [14] -5.82% | max response [15] -2.57% | Potency [16] | max response [17] -9.92% | outcome [18]
4.78%: max response [5]

CCCCCCCCCC[N+](C)(C)Cc1ccccc1
inactive: outcome [2] | Potency [3] | Potency [7] | activation [10] 6.02% | activation [11] 0.379% | max response [12] 7.43% | Potency [13] | max response [14] -23% | max response [15] -27.5% | max response [17] -4.11% | outcome [18]
active: Potency [20] 1.12 µM | Potency [19] 35.5 µM
16%: max response [8]

C=C(C)C(=O)OCCC[Si](OC)(OC)OC
-3.97%: max response [8]
-14.5%: max response [5]
inactive: outcome [2] | Potency [3] | Potency [6] | Potency [7] | max response [19] -21.4% | activity change % (negative = inhibition) [9] 2.39% | activation [11] -2.37% | max response [12] -1.45% | Potency [13] | max response [14] -0.904% | max response [15] -1.87% | Potency [16] | max response [17] -1.68%
51.6%: max response [1]

Oc1ccc2ccccc2c1N=Nc1ccccc1
-13.8%: max response [8]
inactive: outcome [2] | Potency [7] | max response [19] -15.2% | max response [12] 0.672% | max response [14] -25.3% | max response [15] -20.8% | Potency [16] | max response [17] 5.24%
active: Potency [13] 9.69 µM
